# Data published in ChEMBL document CHEMBL1961873, “Compounds: GSK PKIS; Assays: Nanosyn kinase panel” (2012).
# Columns and labels:
# [1] = molecular target: RAC-alpha serine/threonine-protein kinase (Homo sapiens) (UniProt P31749); conditions: at 0.1 µM
# [2] = molecular target: RAC-alpha serine/threonine-protein kinase (Homo sapiens) (UniProt P31749); conditions: at 1 µM
# [3] = molecular target: RAC-beta serine/threonine-protein kinase (Homo sapiens) (UniProt P31751); conditions: at 0.1 µM
# [4] = molecular target: RAC-beta serine/threonine-protein kinase (Homo sapiens) (UniProt P31751); conditions: at 1 µM
# [5] = molecular target: RAC-gamma serine/threonine-protein kinase (Homo sapiens) (UniProt Q9Y243); conditions: at 0.1 µM
# RAC-gamma serine/threonine-protein kinase (Homo sapiens), sequence (Q9Y243 whole entry): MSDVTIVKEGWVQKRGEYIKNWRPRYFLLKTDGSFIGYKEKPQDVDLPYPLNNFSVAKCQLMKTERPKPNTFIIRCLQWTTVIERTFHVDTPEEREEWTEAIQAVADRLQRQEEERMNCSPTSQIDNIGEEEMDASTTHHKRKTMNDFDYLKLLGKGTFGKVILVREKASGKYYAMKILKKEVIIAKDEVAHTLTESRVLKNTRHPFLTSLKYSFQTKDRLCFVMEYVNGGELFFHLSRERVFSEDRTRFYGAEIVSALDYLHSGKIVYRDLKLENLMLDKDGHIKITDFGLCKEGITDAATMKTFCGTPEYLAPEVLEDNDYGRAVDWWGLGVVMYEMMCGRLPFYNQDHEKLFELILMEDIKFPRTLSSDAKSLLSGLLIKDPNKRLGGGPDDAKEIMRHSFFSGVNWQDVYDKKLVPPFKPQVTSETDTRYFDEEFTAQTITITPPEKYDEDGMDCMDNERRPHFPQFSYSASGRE
# [6] = molecular target: RAC-gamma serine/threonine-protein kinase (Homo sapiens) (UniProt Q9Y243); conditions: at 1 µM
# [7] = molecular target: G protein-coupled receptor kinase 6 (Homo sapiens) (UniProt P43250); conditions: at 0.1 µM
# [8] = molecular target: G protein-coupled receptor kinase 6 (Homo sapiens) (UniProt P43250); conditions: at 1 µM
# [9] = molecular target: T1, Rhodopsin kinase GRK7 (Homo sapiens) (UniProt Q8WTQ7); conditions: at 0.1 µM
# T1 sequence (whole entry): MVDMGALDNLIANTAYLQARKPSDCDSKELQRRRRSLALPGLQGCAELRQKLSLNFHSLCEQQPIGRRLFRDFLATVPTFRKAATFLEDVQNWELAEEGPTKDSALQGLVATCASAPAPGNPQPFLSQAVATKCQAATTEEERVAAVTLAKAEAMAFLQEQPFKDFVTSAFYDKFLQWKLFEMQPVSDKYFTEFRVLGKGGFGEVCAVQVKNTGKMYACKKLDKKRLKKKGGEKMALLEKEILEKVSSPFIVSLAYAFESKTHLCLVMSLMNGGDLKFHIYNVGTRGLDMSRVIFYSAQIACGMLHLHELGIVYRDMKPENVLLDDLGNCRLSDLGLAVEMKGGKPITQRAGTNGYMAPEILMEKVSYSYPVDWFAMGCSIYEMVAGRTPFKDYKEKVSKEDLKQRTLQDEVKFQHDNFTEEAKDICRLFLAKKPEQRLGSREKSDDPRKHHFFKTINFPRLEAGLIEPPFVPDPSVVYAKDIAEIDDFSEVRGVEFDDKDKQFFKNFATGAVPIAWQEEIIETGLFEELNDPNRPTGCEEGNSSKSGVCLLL
# [10] = molecular target: T1, Rhodopsin kinase GRK7 (Homo sapiens); conditions: at 1 µM
# [11] = molecular target: Serine/threonine-protein kinase MRCK alpha (Homo sapiens) (UniProt Q5VT25); conditions: at 0.1 µM
# [12] = molecular target: Serine/threonine-protein kinase MRCK alpha (Homo sapiens) (UniProt Q5VT25); conditions: at 1 µM
# [13] = molecular target: Serine/threonine-protein kinase MRCK beta (Homo sapiens) (UniProt Q9Y5S2); conditions: at 0.1 µM
# Serine/threonine-protein kinase MRCK beta (Homo sapiens), sequence (Q9Y5S2 whole entry): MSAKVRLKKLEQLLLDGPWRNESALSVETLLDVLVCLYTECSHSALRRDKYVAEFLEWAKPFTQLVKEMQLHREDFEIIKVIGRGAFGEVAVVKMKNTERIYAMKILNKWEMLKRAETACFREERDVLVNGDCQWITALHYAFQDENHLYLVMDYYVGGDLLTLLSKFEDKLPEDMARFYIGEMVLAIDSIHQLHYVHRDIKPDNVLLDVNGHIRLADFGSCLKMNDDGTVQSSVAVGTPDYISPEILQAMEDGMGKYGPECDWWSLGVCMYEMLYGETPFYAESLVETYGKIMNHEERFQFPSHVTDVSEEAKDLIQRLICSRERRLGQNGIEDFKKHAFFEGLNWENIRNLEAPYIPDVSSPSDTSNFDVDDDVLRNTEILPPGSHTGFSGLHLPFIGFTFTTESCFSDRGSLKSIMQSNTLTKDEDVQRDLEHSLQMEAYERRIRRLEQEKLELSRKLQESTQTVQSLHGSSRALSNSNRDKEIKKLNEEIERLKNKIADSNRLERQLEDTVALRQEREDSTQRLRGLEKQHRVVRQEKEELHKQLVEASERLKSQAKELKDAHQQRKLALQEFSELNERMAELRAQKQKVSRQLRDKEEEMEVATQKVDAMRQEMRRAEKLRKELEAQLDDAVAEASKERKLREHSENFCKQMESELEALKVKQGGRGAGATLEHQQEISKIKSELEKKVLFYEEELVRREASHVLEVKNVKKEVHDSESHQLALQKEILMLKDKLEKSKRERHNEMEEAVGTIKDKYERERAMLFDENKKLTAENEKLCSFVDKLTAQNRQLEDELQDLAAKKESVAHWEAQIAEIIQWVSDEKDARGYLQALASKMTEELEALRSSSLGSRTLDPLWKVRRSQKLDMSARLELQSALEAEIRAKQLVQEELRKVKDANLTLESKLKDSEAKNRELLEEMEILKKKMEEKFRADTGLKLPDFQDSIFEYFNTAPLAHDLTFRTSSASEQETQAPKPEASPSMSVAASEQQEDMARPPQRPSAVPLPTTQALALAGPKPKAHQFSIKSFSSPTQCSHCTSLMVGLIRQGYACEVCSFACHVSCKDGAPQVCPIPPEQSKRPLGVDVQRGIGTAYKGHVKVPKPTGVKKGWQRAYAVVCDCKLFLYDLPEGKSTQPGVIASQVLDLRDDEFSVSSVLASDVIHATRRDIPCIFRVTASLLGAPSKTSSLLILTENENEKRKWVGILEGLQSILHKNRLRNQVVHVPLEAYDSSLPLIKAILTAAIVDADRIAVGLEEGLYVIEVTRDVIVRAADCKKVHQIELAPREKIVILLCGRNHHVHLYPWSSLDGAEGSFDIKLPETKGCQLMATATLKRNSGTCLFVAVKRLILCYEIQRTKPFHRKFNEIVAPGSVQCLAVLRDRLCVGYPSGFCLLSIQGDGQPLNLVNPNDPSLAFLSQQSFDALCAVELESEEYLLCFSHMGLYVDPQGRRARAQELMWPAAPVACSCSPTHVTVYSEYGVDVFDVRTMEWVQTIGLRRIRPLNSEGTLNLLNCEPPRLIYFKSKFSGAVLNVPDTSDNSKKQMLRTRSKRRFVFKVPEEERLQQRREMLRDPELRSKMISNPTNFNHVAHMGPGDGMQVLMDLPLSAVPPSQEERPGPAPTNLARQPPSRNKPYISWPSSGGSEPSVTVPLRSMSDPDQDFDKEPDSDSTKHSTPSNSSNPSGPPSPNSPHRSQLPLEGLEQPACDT
# [14] = molecular target: Serine/threonine-protein kinase MRCK beta (Homo sapiens) (UniProt Q9Y5S2); conditions: at 1 µM
# [15] = molecular target: Ribosomal protein S6 kinase alpha-5 (Homo sapiens) (UniProt O75582); conditions: at 0.1 µM
# Ribosomal protein S6 kinase alpha-5 (Homo sapiens), sequence (O75582 whole entry, looked up): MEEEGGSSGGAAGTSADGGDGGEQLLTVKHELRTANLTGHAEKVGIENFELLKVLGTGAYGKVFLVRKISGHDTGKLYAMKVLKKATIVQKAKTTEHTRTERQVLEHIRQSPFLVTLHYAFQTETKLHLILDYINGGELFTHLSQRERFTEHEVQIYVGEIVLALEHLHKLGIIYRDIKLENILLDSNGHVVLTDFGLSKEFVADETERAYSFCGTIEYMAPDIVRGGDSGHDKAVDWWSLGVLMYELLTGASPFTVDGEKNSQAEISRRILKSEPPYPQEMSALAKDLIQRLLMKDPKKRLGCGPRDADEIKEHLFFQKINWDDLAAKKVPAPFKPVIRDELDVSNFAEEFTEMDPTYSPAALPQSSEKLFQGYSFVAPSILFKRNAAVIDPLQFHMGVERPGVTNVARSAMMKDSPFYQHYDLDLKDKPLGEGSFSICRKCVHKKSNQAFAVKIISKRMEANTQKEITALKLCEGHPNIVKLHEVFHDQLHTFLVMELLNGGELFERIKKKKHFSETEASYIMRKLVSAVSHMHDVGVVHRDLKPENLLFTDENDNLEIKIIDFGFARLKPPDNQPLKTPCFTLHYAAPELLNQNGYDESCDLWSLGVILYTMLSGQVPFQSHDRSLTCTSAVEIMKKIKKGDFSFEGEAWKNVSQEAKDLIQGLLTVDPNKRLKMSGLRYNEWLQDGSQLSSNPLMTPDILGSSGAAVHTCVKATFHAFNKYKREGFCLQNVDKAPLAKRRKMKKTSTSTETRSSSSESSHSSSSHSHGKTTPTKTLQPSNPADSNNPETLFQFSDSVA
# [16] = molecular target: Ribosomal protein S6 kinase alpha-5 (Homo sapiens) (UniProt O75582); conditions: at 1 µM
# [17] = molecular target: Ribosomal protein S6 kinase alpha-4 (Homo sapiens) (UniProt O75676); conditions: at 0.1 µM
# Ribosomal protein S6 kinase alpha-4 (Homo sapiens), sequence (O75676 whole entry, looked up): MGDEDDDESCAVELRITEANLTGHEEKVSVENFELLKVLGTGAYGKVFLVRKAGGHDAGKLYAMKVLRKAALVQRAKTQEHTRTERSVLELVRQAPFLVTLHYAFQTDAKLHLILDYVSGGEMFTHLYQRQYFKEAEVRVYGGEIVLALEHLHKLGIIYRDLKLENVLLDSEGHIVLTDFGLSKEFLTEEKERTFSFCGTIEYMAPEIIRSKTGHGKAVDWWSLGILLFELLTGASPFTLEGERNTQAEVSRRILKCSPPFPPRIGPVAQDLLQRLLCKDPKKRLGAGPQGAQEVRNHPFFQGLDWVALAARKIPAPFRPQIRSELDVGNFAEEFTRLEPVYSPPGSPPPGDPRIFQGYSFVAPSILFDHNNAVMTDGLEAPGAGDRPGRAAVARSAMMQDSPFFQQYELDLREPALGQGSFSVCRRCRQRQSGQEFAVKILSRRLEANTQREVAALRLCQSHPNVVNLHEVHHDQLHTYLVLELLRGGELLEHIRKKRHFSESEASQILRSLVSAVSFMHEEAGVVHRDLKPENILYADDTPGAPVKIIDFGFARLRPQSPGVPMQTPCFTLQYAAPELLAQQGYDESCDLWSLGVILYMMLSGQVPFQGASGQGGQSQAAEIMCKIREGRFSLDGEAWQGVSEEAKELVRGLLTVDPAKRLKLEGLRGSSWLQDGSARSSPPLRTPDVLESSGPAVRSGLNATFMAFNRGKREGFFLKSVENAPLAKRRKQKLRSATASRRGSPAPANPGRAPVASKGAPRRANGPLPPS
# [18] = molecular target: Ribosomal protein S6 kinase alpha-4 (Homo sapiens) (UniProt O75676); conditions: at 1 µM
# [19] = molecular target: Ribosomal protein S6 kinase beta-1 (Homo sapiens) (UniProt P23443); conditions: at 0.1 µM
# Ribosomal protein S6 kinase beta-1 (Homo sapiens), sequence (P23443 whole entry, looked up): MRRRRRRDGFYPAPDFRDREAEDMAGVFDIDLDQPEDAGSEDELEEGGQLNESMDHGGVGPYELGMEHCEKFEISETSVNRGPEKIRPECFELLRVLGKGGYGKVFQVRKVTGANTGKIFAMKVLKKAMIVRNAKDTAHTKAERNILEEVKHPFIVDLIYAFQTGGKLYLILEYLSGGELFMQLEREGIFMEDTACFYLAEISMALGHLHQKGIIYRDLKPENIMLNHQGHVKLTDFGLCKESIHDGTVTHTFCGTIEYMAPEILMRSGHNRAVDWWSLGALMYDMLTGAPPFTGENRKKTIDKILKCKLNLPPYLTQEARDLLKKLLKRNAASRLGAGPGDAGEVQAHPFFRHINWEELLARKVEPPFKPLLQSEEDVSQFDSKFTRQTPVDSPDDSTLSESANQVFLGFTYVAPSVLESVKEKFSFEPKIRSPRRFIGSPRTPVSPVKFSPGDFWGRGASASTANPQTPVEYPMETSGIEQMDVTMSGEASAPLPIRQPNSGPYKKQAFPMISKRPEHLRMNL
# [20] = molecular target: Ribosomal protein S6 kinase beta-1 (Homo sapiens) (UniProt P23443); conditions: at 1 µM
# RAC-alpha serine/threonine-protein kinase (Homo sapiens), sequence (P31749 whole entry): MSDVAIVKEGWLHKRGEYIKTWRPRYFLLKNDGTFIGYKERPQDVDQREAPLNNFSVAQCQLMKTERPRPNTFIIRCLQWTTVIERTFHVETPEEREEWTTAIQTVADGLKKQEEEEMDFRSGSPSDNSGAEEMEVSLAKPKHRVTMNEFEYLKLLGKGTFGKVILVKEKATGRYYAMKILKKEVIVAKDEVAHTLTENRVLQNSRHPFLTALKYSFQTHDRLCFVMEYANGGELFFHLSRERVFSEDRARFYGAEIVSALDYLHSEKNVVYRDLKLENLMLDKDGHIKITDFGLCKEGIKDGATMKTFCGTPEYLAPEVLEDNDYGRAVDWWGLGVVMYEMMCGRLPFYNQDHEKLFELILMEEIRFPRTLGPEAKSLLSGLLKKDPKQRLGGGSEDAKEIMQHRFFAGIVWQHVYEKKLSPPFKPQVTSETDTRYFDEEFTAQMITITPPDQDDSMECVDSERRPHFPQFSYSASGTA
SMILES,inhibition [1] [%],inhibition [2] [%],inhibition [3] [%],inhibition [4] [%],inhibition [5] [%],inhibition [6] [%],inhibition [7] [%],inhibition [8] [%],inhibition [9] [%],inhibition [10] [%],inhibition [11] [%],inhibition [12] [%],inhibition [13] [%],inhibition [14] [%],inhibition [15] [%],inhibition [16] [%],inhibition [17] [%],inhibition [18] [%],inhibition [19] [%],inhibition [20] [%]
CS(=O)(=O)Nc1ccc(N/C=C2\C(=O)Nc3ccccc32)cc1,-2.28,-2.1,-3.92,-2.28,-3.25,1.91,-1.94,0.5,-1.39,-5.45,-2.44,-0.5,0.24,-0.45,-1.26,-0.97,-0.53,7.44,-0.58,3.4
COc1ccc(-c2nn3ncccc3c2-c2ccnc(Nc3ccc(Cl)c(C(F)(F)F)c3)n2)cc1,0.26,0.27,1.16,0.96,3.64,-0.03,6.26,9.79,4.07,8.67,-0.16,3.43,-1.37,0.06,1.49,1.69,0.22,2.02,0.17,2.22
NS(=O)(=O)c1ccc(N/N=C2\C(=O)Nc3ccc(C(=O)NCCc4c[nH]cn4)cc32)cc1,1.49,0.74,3.41,1.59,1.65,2.39,5.89,9.39,5.2,7.5,-0.15,2.43,1.24,2.13,4.49,5.44,4.34,18.7,2.49,8.75
COC(=O)Nc1nc2cc(Oc3ccc(NC(=O)Nc4cccc(C(=O)O)c4)cc3)ccc2[nH]1,-2.71,-3.33,-3.47,-2.42,-1.3,-3.6,2,-0.77,1.5,-3.21,1.42,1.5,-0.52,-1.21,-0.25,1.28,1.24,2.84,0.88,0.91
NCc1ccc(-c2nc(-c3ccc(Cl)c(O)c3)c(-c3ccncc3)[nH]2)cc1,0.06,0.47,-1.18,-0.26,-0.23,0.68,-0.28,-0.98,-2.26,2.84,0.67,-0.06,-1.19,1.3,0.16,2.56,-0.59,2.82,0.03,0.71
Cc1nn(C)c2cc(N(C)c3ccnc(Nc4cccc(S(N)(=O)=O)c4)n3)ccc12,0.47,0.23,1.6,2.15,1.22,1.54,3.92,3.28,2.2,10.5,-1.1,2.42,1.01,3.81,10.5,11.1,4.88,6.94,2.3,2.85
COc1ccc2cc(-c3c(-c4ccncc4)nc(-c4ccc([S+](C)[O-])cc4)n3C)ccc2c1 (stereo not given),1,0.09,1.34,1.69,1.23,0.72,-3.74,-0.39,2.62,2.42,0.19,1.36,0.92,1.62,3.04,1.94,1.31,4.13,2.56,2.88
CCn1c(-c2nonc2N)nc2c(N3CCCC3)nccc21,-2.09,-2.19,-3.12,-0.45,-0.61,1.15,0.48,2.71,-7.43,0.27,-0.27,5.42,-0.1,2.55,-0.19,11.2,-0.68,3.67,-0.49,8.23
CS(=O)(=O)CCNCc1ccc(-c2ccc3ncnc(Nc4ccc(OCc5ccccc5)c(Cl)c4)c3c2)o1,-1,-0.87,0.26,0.32,-0.1,-0.63,0.49,0.68,7.87,-3.27,-0.63,-1.47,0.86,0.8,-7.35,-6.84,0.04,1.73,0.22,2.03
COc1ccccc1Nc1ncc(-c2ccccc2)o1,1.37,1.71,0.6,2.82,0.12,3.9,2.46,3.95,10.1,2.31,-5.48,-2.78,0.73,0.66,-3.3,-5.77,4.65,2.42,1.36,2.44
CS(=O)(=O)CCNCc1ccc(-c2ccc3ncnc(Nc4ccc(OCc5cccc(F)c5)c(C(F)(F)F)c4)c3c2)o1,1.75,0.54,2.87,0.73,2.73,2.96,9.26,5.4,3.55,8.92,-0.31,1.73,-0.15,0.67,9.28,8.53,2.67,2.44,1.58,2.22
COc1cc2c(cc1Nc1nc(N3CCc4ccccc43)c3cc[nH]c3n1)N(C(=O)CN(C)C)CC2,1.38,1.39,0.6,1.42,1.23,1.23,1.54,-3.01,-0.63,-6.08,1,-1.14,0.86,1.27,4.25,4.71,0.65,1.75,1.59,0.46
O=C1NC(=O)C(c2cccc(Cl)c2)=C1Nc1ccc(O)c(Cl)c1,0.39,1.25,0.32,-0.16,0.98,0.23,2.15,1,0.66,6.41,0.28,3.73,1.27,2.02,0.69,2.04,0.07,3.61,0.45,0.8
NC(=O)c1cccc(Nc2nccc(Nc3cccc4[nH]ncc34)n2)c1,-2.33,1.84,-3.71,-1.08,-2.36,-1.13,-0.32,2.35,-7.6,5.88,-0.16,2.18,0.71,3.5,-3.36,2.78,-1.85,1.24,-1.61,4.1
